# Source: the supplement of paper PMC6555819
# Tested on: VDR:RXRa (NR concentration 270 nM, RXRa partner concentration 90 nM)
# Assay: PBM binding z-score (relative to random genomic background probes); higher = stronger binding; sequences stand for … in GC…GCGATTGACAGCGTAGAATGAAGG
# Protocol: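 Protein-binding microarray (Agilent 4x180K custom design, double-stranded 60-nt probes: 5' GC cap, 34-nt variable region, 24-nt constant primer region; full probe sequence given). Purified or IVT nuclear receptor:RXRα heterodimers (3:1 NR:RXRα, mostly 270:90 nM) or homodimers were incubated for 1 h in PBS with 2% milk and no ligand, then detected with Alexa488 antibodies. Fluorescence from o1-orientation probes (~5 replicates averaged) was converted to z-scores against 500 random hg19 background probes. Variable regions are seed direct-repeat (DR0–DR5) sites, all their single-nucleotide variants and half-site ablations.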
row,Sequence,PBM binding z-score
1,CGTCTAAGGTCAATGCTAGGTCAGTGAAAGCATT,5.23
2,TGTCAAAGTTCAAAGGTAACGTACGTATCCACAC,5.05
3,TCTAGCAGGTCAGAGGGTCACTCAAGAGGTACGG,4
4,TAGCCTATGTCATGCGGGCCAGTATAGTGTCGGC,-0.45
5,CCGACTGGGCCAAAGGTCATTGATTCCAATGCTC,4.58
6,ATACCAAGGTGTTCGTGAGGTCGTTGATACTAAC,2.81
7,CGTCCAAGGTCAAAAGTCAGTGAAGAGATGACGG,3.74
8,TCTTGTAGATCAGGAGGTTAAGAAAGCTGGCCAA,0.556
9,ATCGAAAGGTCGGAGGTGAGTATACCCACCCGAA,1.75
10,TCTGCTAGGTCAACGATGGTCAGCTACTCTGCTA,1.68
11,CCTTACTGGTCACTGACAGGTTATAGCATTTGGA,0.592
12,AGAATGAAGTTATTAAGATCAGGGAATTGCGGTC,-0.316
13,CCTTACGAGTCACTGACAGGTTATAGCATTTGGA,1.06
14,AGAACGAGGGCATGCTGAGTTGATAGCAGAGTAG,1.5
15,CCAGTCAGGTGAAAGGTAACTCAGTCTGGTACGC,0.52
16,TCTTGTAGATCAACAGGAGGTTAAAAAAGATCGA,0.744
17,ACAGACAAGTGAGTGAAGGTAACTCAGCTGGACG,-0.435
18,TCTAGCAGGCCAGAGGGTAACTCAAGAGGTACGG,-0.204
19,CCTACTGGGCCGCGAAAGGTCATTGATTCAGTGA,3.74
20,TTACCTAGGTGAAGGTCGTTGATCCCTCTGTAGA,1.06

row,Sequence,PBM binding z-score
1,CCGAGTAGGTTATGGGGCATTGAGGCAACGGTGA,0.258
2,ATATGTAGGTTAGCTGGGGTCAATCAGACTAGGC,5.46
3,GCGACTGGGGCAAAGCAGGTTACCATCAGGTTGG,-0.194
4,TCGAGTAGGTTACCAATGGTGCATTCAGCTTTCT,0.228
5,CCTATTAGTTGACCACAAGGGCAACCGAAGCTCG,0.807
6,TGTCAAAGTTCAGAGGTAACGTAAGTATCCACAC,3.36
7,CCGACTGGTGCAGAAAGGTTACCATACCATCCGG,0.685
8,TCAGACAGGTGAAGGTAACTCTGGTACGCAGTCG,0.577
9,GATACAGGGTCAAGGGCAGAGTACGCGTATTGAT,4.62
10,GGAACGAGGGCAAGTTGTTAGCAGAGTTTGATGG,0.88
11,CCTGCGAGGTCAATGGTCAGCTAAAGCAGCTCGC,4.73
12,CGTCCCAGGTCAGAGAGGTCAGTGAATGCCGAGT,6.8
13,CCTTTCGGGTCACGAGGTTATAGCACGACGAGCG,5.31
14,ACAGACAGGTGAGTGAAGGAAACTCAGCTGGACG,-0.816
15,CAAACTAGGACAAAGGTCAAAGTCGAGCCAACCA,4.93
16,ATCGAAAGGTCGTGAGGGGAGTATACAGAAAGGC,3.55
17,CCTAGCAGGTCAGGGTCACTCAAGCATTTCGCTT,4.13
18,CCAGACAGGTGAAAGGTAGCTCAGTCTGGTACGC,-0.089
19,CAAACTAGGTCGAAGGTCAAAGTCGAGCCAACCA,4.45
20,AGCGAAAGGTCGTGAGGTGAGTATACAGAAAGGC,3.51
